Drawing on PubChem BioAssay (EPA / NIEHS), this text covers outcome and AC50 for 23 compounds.

Records with an inconclusive call do not appear. Calls of active or inactive are those of the source. Rule for the calls: active = hit-call score of the fitted dose curve at least 0.9, where 1 is the maximum; inconclusive = response in the unintended direction; inactive = score below 0.9.

In test [1] the target is Estrogen receptor (Homo sapiens) + Estrogen receptor beta (Homo sapiens) (UniProt P03372+Q92731). Kind of test: OT_ER_ERaERb_1440: Odyssey Thera (OT) 24-hour HEK293T Protein-Complementation Assay for Estrogen Receptor-alpha/-beta Homodimer (AID 2283356).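 Note: heteromer of ER alpha and ER beta binding domains; hits raise reporter fluorescence and both agonists and antagonists give an increase.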 The essentials: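 HEK293T stably expressing a PCA of ER alpha LBD (aa 310-547) and ER beta LBD (aa 263-489). After 24 h compound exposure, mean fluorescence intensity in nucleus (agonists) or nucleus and cytoplasm (antagonists) measured by laser scanning cytometry versus vehicle.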
Chain of Estrogen receptor (Homo sapiens) + Estrogen receptor beta (Homo sapiens) (P03372 whole entry, looked up, the tested form may be a part): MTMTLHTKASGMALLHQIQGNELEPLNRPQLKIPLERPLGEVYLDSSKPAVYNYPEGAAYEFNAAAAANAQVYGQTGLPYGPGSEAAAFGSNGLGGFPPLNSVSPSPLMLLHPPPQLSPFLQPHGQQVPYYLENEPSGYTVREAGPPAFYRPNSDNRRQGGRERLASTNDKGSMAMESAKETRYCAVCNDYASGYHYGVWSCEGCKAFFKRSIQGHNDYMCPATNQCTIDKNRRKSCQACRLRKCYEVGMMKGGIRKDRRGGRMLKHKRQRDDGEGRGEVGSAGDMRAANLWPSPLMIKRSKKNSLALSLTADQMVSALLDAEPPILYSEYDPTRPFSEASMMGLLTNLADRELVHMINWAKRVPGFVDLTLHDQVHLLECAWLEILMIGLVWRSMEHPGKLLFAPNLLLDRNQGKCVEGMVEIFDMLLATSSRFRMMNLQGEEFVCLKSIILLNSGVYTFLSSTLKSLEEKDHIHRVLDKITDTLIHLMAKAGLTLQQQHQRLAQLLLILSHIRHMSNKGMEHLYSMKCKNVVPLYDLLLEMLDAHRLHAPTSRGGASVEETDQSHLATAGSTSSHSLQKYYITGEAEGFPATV
Chain of Estrogen receptor (Homo sapiens) + Estrogen receptor beta (Homo sapiens) (Q92731 whole entry, looked up, the tested form may be a part): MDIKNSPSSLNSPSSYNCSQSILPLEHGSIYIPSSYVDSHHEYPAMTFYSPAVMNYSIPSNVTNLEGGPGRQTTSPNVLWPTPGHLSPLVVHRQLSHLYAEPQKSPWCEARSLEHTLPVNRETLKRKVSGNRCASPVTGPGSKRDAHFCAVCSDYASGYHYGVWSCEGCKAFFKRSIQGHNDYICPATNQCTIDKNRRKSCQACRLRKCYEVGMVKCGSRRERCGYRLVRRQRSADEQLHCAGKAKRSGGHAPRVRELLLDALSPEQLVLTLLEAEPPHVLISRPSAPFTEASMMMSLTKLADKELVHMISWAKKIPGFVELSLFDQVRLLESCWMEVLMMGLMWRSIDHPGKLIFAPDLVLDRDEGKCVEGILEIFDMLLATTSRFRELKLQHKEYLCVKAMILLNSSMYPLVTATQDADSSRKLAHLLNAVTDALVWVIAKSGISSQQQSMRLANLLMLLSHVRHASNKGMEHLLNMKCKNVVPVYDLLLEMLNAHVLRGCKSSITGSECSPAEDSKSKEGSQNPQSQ

Test [2] deals with Estrogen receptor beta (Homo sapiens) (UniProt Q92731). Kind of test: OT_ER_ERbERb_0480: Odyssey Thera (OT) 8-hour HEK293T Protein-Complementation Assay for Estrogen Receptor-beta/-beta Homodimer (AID 2283357).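 Note: active means signal gain over DMSO baseline.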 The essentials: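 Readout: increase in mean fluorescence intensity (nucleus for agonists; nucleus plus cytoplasm for antagonists) relative to DMSO, from a reporter-fragment complementation of human ER-beta LBD homodimer in HEK293T cells dosed 8 hours.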
Chain of Estrogen receptor beta (Homo sapiens) (Q92731 whole entry, looked up, the tested form may be a part): as above

The target in test [3] is human Peroxisome Proliferator-activated Receptor alpha (PPARa), PPARA (gene 5465) (UniProt Q07869). Description: NVS_NR_hPPARa: NovaScreen (NVS) Nuclear Receptor Binding Assay for human Peroxisome Proliferator-activated Receptor alpha (PPARa) (AID 2283359).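 Note: activity means loss of TR-FRET signal versus DMSO baseline.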 A digest of the protocol:
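Cell-free binding assay with extracted human protein, read by TR-FRET 1 h after chemical dosing. Loss of signal relative to DMSO baseline indicates binding. Primary screen used duplicate single concentration (25 uM); actives followed up in concentration series.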

Test [4] has as its target human Norepinephrine Transporter (NET), SLC6A2 (gene 6530) (UniProt P23975). Kind of test: NVS_TR_hNET: NovaScreen (NVS) Transporter Assay for human Norepinephrine Transporter (NET) (AID 2283377).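 Note: cell-free membrane protein extracted from CHO cells expressing human NET.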 A digest of the protocol:
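Radioligand binding to human NET in cell-free CHO-derived protein preparations, read by filter-based scintillation counting 1 hour after dosing. Loss of signal versus DMSO baseline indicated displacement; primary screening in duplicate at 25 uM, actives then titrated.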

For test [5], the target named is PGR (gene 5241) (UniProt P06401). Description: NVS_NR_hPR: NovaScreen (NVS) Nuclear Receptor Binding Assay for human Progestron Receptor (PR) (AID 2283360).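 Note: active means loss of bound radioligand signal versus DMSO baseline.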 The essentials: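 Competitive displacement of a labelled radioligand from T47D-derived receptor protein is measured in a cell-free format. Initial testing uses 25 uM in duplicate, with positive and negative controls on every plate.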

Test [6] deals with Androgen Receptor/SRC-1 Co-activator, AR (gene 367) (UniProt P10275). Description: OT_AR_ARSRC1_0480: Odyssey Thera (OT) 8-hour HEK293T Protein-Complementation Assay for Androgen Receptor/SRC-1 Co-activator (AID 2283354).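 Note: hits raise the complementation signal above DMSO so AC50 marks enhancers.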 A digest of the protocol:
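HEK293T cells stably expressing AR and SRC-1 fused to split Venus YFP fragments via (Gly4Ser)2 linkers were read 8 h after compound dosing. Complementation was imaged at 488 and 635nm, and nuclear/cytoplasmic fluorescence ratio (488nm) was taken over ≥400 cells; gain-of-signal versus DMSO.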

Test [7] addresses Nuclear receptor subfamily 1 group I member 2 (Homo sapiens) (UniProt O75469). Description: NVS_NR_hPXR: NovaScreen (NVS) Nuclear Receptor Binding Assay for human Pregnane X Receptor (PXR) (AID 2283365).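 Note: a drop in FRET signal versus DMSO baseline means the compound binds.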 A digest of the protocol: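 Cell-free TR-FRET binding assay with extracted human PXR protein, read 2 h after dosing. Primary screen run in duplicate at 25 uM, actives followed in concentration series; loss of signal fitted against DMSO baseline.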

Test [8] concerns the target guinea pig Sigma Receptor, Non-selective Binding, SIGMAR1 (gene 100135589) (UniProt Q60492). Description: NVS_OR_gSIGMA_NonSelective: NovaScreen (NVS) Nuclear Receptor Binding Assay for guinea pig Sigma Receptor, Non-selective Binding (AID 2283367). A digest of the protocol:
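Guinea pig brain membranes, cell-free radioligand binding; read 1 h after dosing by filter-based scintillation counting. Loss of signal vs DMSO baseline taken as displacement. Primary screen single concentration 25 uM in duplicate; actives retested in concentration series.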

Test [9] concerns guinea pig Dopamine Transporter (DAT), gene 100714898. Kind of test: NVS_TR_gDAT: NovaScreen (NVS) Transporter Assay for guinea pig Dopamine Transporter (DAT) (AID 2283369).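 Note: active compounds lower bound radioligand signal relative to DMSO.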 A digest of the protocol:
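Guinea pig striatal membranes, cell-free radioligand binding with filter-based scintillation counting, read 2 h after dosing. Loss of signal versus DMSO baseline; single-concentration primary (25 uM) then concentration-response up to 50 uM.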

The target in test [10] is human Dopamine Transporter (DAT), SLC6A3 (gene 6531) (UniProt Q01959). Description: NVS_TR_hDAT: NovaScreen (NVS) Transporter Assay for human Dopamine Transporter (DAT) (AID 2283374).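 Note: activity means loss of bound radioligand signal relative to DMSO.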 A digest of the protocol: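 Cell-free radioligand binding to extracted human DAT protein, read 1 h after dosing by filter-based scintillation counting. Loss of specific binding scored against DMSO baseline; primary screen in duplicate at 25 uM, actives then run in concentration series.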

Test [11] deals with human Thyroid Receptor Alpha (TRa), THRA (gene 7067) (UniProt P10827). Description: NVS_NR_hTRa_Antagonist: NovaScreen (NVS) Nuclear Receptor Binding Assay for human Thyroid Receptor Alpha Antagonism (TRa) (AID 2283362). A digest of the protocol: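 Cell-free AlphaLISA chemiluminescent binding read 1 h after dosing, antagonist mode; signal loss versus DMSO baseline. Primary screen in duplicate at 25 uM, then concentration series for actives.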

Test [12] deals with human Adenosine Transporter (Adot), SLC29A1 (gene 2030) (UniProt Q99808). Kind of test: NVS_TR_hAdoT: NovaScreen (NVS) Transporter Assay for human Adenosine Transporter (Adot) (AID 2283368). The essentials:
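U937-derived membranes, cell-free radioligand binding, filter scintillation 1 h after dosing. 25 uM duplicate screen; hits (e.g. 30% inhibition) run in concentration-response up to 50 uM; loss of signal versus DMSO.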

The target in test [13] is Peroxisome proliferator-activated receptor gamma (Homo sapiens) (UniProt P37231). Description: NVS_NR_hPPARg: NovaScreen (NVS) Nuclear Receptor Binding Assay for human Peroxisome Proliferator-activated Receptor gamma (PPARg) (AID 2283370). A digest of the protocol:
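Cell-free fluorescence polarization binding to human PPARg protein, read 2 h after dosing. Primary screen in duplicate at 25 uM, actives followed in concentration series; loss of signal relative to DMSO scored.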

Test [14] deals with human Serotonin Transporter (SERT), SLC6A4 (gene 6532) (UniProt P31645). Kind of test: NVS_TR_hSERT: NovaScreen (NVS) Transporter Assay for human Serotonin Transporter (SERT) (AID 2283372). The essentials:
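Radioligand binding to native SERT in human platelet membranes, read by filter-based scintillation counting 1 h after dosing. Primary screen in duplicate at 25 uM; actives followed up in concentration series; loss of signal versus DMSO baseline.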

For test [15], the target named is Retinoic acid receptor alpha (Homo sapiens) (UniProt P10276). Description: NVS_NR_hRAR_Antagonist: NovaScreen (NVS) Nuclear Receptor Binding Assay for human Retinoic Acid Alpha Receptor Antagonism (RAR) (AID 2283358). A digest of the protocol: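 Cell-free TR-FRET binding assay on extracted receptor protein, run in antagonist mode; signal read 2 hours after chemical dosing. Loss of signal was fitted relative to DMSO baseline. Screened at 25 uM in duplicate, actives followed up in concentration series.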
Chain of Retinoic acid receptor alpha (Homo sapiens) (P10276 whole entry, looked up): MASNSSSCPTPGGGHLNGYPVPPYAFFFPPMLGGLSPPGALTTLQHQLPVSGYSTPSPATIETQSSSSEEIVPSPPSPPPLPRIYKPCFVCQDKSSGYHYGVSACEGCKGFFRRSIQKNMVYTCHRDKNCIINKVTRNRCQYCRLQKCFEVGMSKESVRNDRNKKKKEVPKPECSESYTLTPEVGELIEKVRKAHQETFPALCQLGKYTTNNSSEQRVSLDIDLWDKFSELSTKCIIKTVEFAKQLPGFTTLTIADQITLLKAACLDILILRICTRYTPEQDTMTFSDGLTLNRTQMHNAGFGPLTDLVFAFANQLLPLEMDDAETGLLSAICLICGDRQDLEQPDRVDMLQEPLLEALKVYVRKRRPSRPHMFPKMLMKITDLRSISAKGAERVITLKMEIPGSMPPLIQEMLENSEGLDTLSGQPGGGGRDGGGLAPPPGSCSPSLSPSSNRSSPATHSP

The target of test [16] is Glucocorticoid receptor (Homo sapiens) (UniProt P04150). Description: NVS_NR_hGR: NovaScreen (NVS) Nuclear Receptor Binding Assay for human Glucocorticoid Receptor (GR) (AID 2283363).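 Note: activity is loss of specific radioligand binding signal relative to DMSO.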 A digest of the protocol: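 Cell-free radioligand binding with extracted receptor protein, read by filter-based scintillation counting 16 hours after dosing. Loss of specific signal versus DMSO baseline was scored. Primary screen ran in duplicate at 25 uM; actives were followed up in concentration series.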

Test [17] concerns the target rat Androgen Receptor (AR), Ar (gene 24208) (UniProt P15207). Description: NVS_NR_rAR: NovaScreen (NVS) Nuclear Receptor Binding Assay for rat Androgen Receptor (AR) (AID 2283366). A digest of the protocol: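 Cell-free radioligand binding on extracts of prostate from testosterone-pretreated rats, read by filter-based scintillation counting 18 h after dosing. Loss of bound signal fitted positively versus DMSO; primary screen in duplicate at 25 uM, actives followed up in concentration series.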

Test [18] deals with Retinoic acid receptor alpha (Homo sapiens) (UniProt P10276). Description: NVS_NR_hRARa_Agonist: NovaScreen (NVS) Nuclear Receptor Binding Assay for human Retinoic Acid Alpha Receptor Agonism (RAR) (AID 2283361). A digest of the protocol: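 Cell-free TR-FRET binding read-out with extracted human RARα protein, read 2 h after compound addition. Gain of signal scored against DMSO baseline. Primary screen at a single 25 uM in duplicate; actives then retested in concentration series.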

Chain of Nuclear receptor subfamily 1 group I member 2 (Homo sapiens) (O75469 whole entry, looked up): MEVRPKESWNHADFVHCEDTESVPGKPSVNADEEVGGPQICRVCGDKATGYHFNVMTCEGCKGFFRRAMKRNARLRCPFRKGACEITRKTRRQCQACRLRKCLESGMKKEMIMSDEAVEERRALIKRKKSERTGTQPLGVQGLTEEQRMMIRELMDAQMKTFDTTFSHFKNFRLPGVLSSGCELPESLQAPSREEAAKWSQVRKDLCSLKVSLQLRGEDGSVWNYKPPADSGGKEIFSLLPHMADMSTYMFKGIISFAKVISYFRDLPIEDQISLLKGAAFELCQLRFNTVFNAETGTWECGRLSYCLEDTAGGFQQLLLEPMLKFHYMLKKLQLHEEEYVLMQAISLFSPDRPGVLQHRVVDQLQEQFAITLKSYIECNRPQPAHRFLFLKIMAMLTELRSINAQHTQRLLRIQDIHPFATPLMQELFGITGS
Chain of human Adenosine Transporter (Adot), SLC29A1 (gene 2030) (Q99808 whole entry, looked up): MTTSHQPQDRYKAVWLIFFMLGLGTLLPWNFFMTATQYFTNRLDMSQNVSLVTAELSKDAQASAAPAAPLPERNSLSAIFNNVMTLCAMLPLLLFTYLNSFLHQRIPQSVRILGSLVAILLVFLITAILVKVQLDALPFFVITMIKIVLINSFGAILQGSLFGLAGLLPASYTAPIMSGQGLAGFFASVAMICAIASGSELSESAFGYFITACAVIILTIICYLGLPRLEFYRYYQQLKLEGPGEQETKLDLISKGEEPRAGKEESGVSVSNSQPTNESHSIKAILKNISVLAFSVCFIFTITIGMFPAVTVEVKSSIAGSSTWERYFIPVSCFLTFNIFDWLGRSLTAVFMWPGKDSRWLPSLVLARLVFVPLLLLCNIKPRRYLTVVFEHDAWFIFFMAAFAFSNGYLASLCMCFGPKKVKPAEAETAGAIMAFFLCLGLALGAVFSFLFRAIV
Chain of guinea pig Sigma Receptor, Non-selective Binding, SIGMAR1 (gene 100135589) (Q60492 whole entry, looked up): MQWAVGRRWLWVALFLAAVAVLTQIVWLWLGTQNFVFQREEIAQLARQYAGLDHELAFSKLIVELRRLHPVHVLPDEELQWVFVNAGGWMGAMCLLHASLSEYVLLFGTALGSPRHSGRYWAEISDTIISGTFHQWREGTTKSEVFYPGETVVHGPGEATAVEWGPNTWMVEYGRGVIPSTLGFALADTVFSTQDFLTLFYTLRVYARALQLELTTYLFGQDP
Chain of human Peroxisome Proliferator-activated Receptor alpha (PPARa), PPARA (gene 5465) (Q07869 whole entry, looked up): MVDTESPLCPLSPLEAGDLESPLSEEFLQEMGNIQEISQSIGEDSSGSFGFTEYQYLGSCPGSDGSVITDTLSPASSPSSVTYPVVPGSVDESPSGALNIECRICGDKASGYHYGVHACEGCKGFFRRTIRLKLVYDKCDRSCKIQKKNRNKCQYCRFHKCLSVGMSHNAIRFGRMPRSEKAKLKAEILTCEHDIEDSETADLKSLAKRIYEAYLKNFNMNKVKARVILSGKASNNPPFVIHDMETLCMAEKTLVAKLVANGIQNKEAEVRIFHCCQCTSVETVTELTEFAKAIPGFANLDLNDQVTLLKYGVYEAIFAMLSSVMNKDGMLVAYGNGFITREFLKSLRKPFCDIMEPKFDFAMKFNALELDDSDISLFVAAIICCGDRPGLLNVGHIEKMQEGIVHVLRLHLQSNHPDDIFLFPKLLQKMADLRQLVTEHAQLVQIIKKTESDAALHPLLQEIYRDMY
Chain of human Norepinephrine Transporter (NET), SLC6A2 (gene 6530) (P23975 whole entry, looked up): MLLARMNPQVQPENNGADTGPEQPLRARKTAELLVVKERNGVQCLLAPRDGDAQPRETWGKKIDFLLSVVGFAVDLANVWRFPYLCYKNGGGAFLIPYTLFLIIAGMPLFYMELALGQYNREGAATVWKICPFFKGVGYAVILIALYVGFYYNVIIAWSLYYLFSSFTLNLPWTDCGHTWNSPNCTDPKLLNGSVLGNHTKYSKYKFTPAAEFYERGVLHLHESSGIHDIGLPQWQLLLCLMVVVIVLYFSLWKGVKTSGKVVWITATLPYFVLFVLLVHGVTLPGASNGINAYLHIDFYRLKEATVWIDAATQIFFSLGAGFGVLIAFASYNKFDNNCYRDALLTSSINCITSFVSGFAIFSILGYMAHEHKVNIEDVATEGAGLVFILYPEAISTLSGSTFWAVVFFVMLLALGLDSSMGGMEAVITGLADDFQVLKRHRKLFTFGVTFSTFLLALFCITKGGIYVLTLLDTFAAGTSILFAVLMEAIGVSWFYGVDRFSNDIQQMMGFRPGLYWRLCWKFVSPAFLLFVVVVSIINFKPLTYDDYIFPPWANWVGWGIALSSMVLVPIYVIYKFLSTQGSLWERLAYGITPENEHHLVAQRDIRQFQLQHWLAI
Chain of Androgen Receptor/SRC-1 Co-activator, AR (gene 367) (P10275 whole entry, looked up, the tested form may be a part): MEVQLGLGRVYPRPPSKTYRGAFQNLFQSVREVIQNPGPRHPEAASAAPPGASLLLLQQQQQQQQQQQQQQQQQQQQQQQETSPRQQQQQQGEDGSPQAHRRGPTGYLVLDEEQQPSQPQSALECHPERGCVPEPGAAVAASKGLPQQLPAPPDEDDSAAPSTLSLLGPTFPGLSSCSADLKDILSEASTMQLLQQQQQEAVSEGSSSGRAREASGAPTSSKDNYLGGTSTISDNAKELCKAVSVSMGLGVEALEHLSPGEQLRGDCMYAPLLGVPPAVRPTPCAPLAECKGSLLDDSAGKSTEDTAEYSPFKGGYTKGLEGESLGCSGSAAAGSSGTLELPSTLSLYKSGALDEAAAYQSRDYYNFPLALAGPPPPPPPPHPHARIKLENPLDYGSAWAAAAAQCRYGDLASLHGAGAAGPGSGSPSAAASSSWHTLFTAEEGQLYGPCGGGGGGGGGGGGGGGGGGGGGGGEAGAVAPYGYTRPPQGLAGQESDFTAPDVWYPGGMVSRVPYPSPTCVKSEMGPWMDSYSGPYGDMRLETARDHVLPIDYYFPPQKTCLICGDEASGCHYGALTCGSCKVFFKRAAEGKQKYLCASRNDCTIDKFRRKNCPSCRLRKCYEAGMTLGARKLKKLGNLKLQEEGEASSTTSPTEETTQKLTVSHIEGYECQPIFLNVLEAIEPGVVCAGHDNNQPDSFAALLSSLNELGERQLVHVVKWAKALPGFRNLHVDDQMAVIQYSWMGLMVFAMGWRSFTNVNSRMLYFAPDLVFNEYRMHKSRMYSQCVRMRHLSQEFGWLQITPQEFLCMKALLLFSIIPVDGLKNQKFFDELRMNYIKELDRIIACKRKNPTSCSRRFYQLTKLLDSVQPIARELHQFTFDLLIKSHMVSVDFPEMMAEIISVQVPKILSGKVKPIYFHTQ

With `O=C(O)c1cccc(C[C@@H]2COc3ccc(OCc4nc5cc(F)ccc5s4)cc3[C@@H]2O)c1`, the result in test [1], in test [2], in test [3] and in test [4] was inactive.
Turning to `CC(C)CC(C)O` (centres undefined), the result in test [1] and in test [2] was inactive.
In general, AC50 refers to the concentration giving half of the maximal activity seen. As to `CCc1ccc(O)c(C(C)(C)C)c1`, the result in test [1], in test [3] and in test [5] was inactive. Moreover, in test [2], the AC50 was 11.9 µM (active).
As for `CCN(CC)C(=S)SSC(=S)N(CC)CC`, the AC50 in [6] is 23.9 µM (active); in test [1], 12 µM (active); in test [7] it was 0.7 µM (active); in [8], 25 µM (active); in [10], 10.4 µM (active); in [4], 0.344 µM (active). Moreover, the call in [2] and in [9] was inactive.
As to `CCCCC(CC)C(=O)OCCOCCOCCOC(=O)C(CC)CCCC` (centres undefined), the compound was classed as inactive in test [6], in test [1], in [2], in test [11], in test [8] and in [10]. In addition, in [4], the outcome was inactive.
As to `Cc1nccn1-c1ccc(Sc2cccc(C3(C(N)=O)CCOCC3)c2)cc1`, the AC50 in test [1] is 20.9 µM (active); in test [2], 32.3 µM (active); in test [5], 6.18 µM (active); in test [8], 19.7 µM (active); in test [9], 0.0243 µM (active); in [10], 6.99 µM (active). Further, the call in test [3], in test [12] and in [13] was inactive.
Take `NNC(=O)c1ccncc1`: the outcome in [1] and in [2] was inactive.
Take `CCCCCCOC(=O)CC(CC(=O)OCCCCCC)(OC(=O)CCC)C(=O)OCCCCCC`: the call in [6], in test [1] and in test [2] was inactive.
On to `COCc1nnc(-c2ccc[n+]([O-])c2)n1-c1c(Cl)c(Cl)cc2[nH]c(=O)c(=O)[nH]c12`, for which the outcome in test [6], in test [1] and in [2] was inactive.
Consider `CCCCCCCCCCCCCCO`, for which the result in test [1], in test [2] and in test [3] was inactive.
For `CCCCOC(=O)c1ccccc1`, in [6], the compound was called inactive.
As for `NC(N)=O`, the result in test [1] and in test [2] was inactive.
On to `OCCOCCOCCO`, for which the call in test [6], in test [1], in test [2], in [14] and in test [4] was inactive. Besides, the concentration at half-maximal activity (AC50) in [7] was 0.108 µM (active); in test [10], 6.63 µM (active).
For the compound `CCCCCCCC1CCC(=O)O1` (centres undefined), the result in [1] and in test [2] was inactive.
For `O=C(O)CO`, the outcome in [1] and in test [2] was inactive.
Regarding `CCCCCCCC/C=C\CCCCCCCC(=O)OC[C@@H](O)[C@H]1OC[C@H](O)[C@H]1O`, the result in test [1], in test [2], in test [15] and in [7] was inactive. Besides, the AC50 in test [3] was 0.845 µM (active).
Regarding `C=CCc1cc(S(=O)(=O)c2ccc(O)c(CC=C)c2)ccc1O`, the AC50 in test [6] was 82.7 µM (active); in test [3], 25 µM (active); in test [16] it was 4.59 µM (active); in test [17], 4.5 µM (active); in [12] it was 25 µM (active); in [9] it was 13.2 µM (active). Besides, the AC50 in [13] is 0.621 µM (active); in test [10], 7.48 µM (active); in test [4], 6.96 µM (active). Moreover, the result in test [1] and in test [2] was inactive.
Regarding `NC(=O)N1c2ccccc2C=Cc2ccccc21`, the result in test [1], in test [2], in [15] and in test [5] was inactive.
For the compound `CCCCCCCCN(C)C`, in test [18], the compound was classed as inactive.
`C[C@]12C=CC(=O)C=C1CC[C@H]1[C@@H]3C[C@@H](O)[C@](O)(C(=O)CO)[C@@]3(C)C[C@H](O)[C@@]12F`: the outcome in test [7] was inactive.
Consider `OCC(CO)(CO)CO`, for which the result in [7] was inactive.
Take `CCn1nc(C)c2c1C(=O)NCC(c1ccc(O)cc1)=N2`: in [12], the outcome was inactive.
`c1ccc(C(O[C@@H]2CCCN(CCc3ccc4c(c3)OCO4)C2)c2ccccc2)cc1`: the compound was called inactive in test [14].
